Values joined by “and” are separate entries in the source; they are usually repeats but may differ in a detail not shown here. Equal values may be shown once. Inconclusive results are not listed. Values without a mark were called inactive. Active and inactive are the calls of the source. Calls come from the whole dose curve; as a rule, active = well fitted curve in the direction sought with a large enough effect; inconclusive = small, poorly fitted or top-dose-only effect, or another doubt; inactive = no such curve, though single readings can be large; an effect the other way counts as inactive or inconclusive.

Data on 15 molecules can be found in PubChem BioAssay (NCATS).

The target in test [1] is Cellular tumor antigen p53 (Homo sapiens) (UniProt P04637). Put plainly: Primary qHTS for small molecule compounds that upregulate eGFP-tagged delta133p53alpha (in N-terminal) cells. (AID 2060322).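 For activation: series mostly up to about 56 µM; 0% = DMSO vehicle and 100% = reference activator.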 Note: nearly all actives have a fitted effect of over 75% in size. Note: potency is the fitted concentration of half-maximal effect. As to conditions: NCI-H358 eGFP-delta133p53alpha fluorescence, 24 h; activation: hits give high values. In short, it runs like this: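 NCI-H358 cells pre-induced 24 h with 10 ng/ml doxycycline to express N-terminal eGFP-delta133p53alpha, then dosed 24 h at 37C without doxycycline; fixed, Hoechst-stained, GFP intensity by laser scanning cytometry, normalized to DMSO (0%) and 57.5 uM 5-azacytidine (100%).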
On the technique in general: qHTS replaces the single test concentration by a dilution series.

For test [2], the target named is Aldehyde dehydrogenase, mitochondrial (Homo sapiens) (UniProt P05091). In words: qHTS for Inhibitors of the Aldehyde Dehydrogenase Family (ALDH2) Primary screen (AID 2061308).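 Note: plate controls were vehicle for no effect and reference inhibitor for full effect; nearly all actives have a fitted effect of over 55% in size.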
Test [3] deals with Retinaldehyde dehydrogenase 3 (Homo sapiens) (UniProt P47895). Put plainly: qHTS for Inhibitors of the Aldehyde Dehydrogenase Family (ALDH1A3) Validation screen (AID 2061312). Note: % is set by controls: 0 for no effect and ±100 for the full control effect; nearly all actives have a fitted effect of over 45% in size.
Test [4] has the same target. Put plainly: qHTS for Inhibitors of the Aldehyde Dehydrogenase Family (ALDH1A3) Primary screen (AID 2061315).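 Note: plate controls were DMSO vehicle for no effect and reference inhibitor for full effect.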
Test [5] in a line: BET inhibitor-based combinations targeting novel dependencies in MECOM-rearranged (r) AML: SET-2 cell line (AID 2202231).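 For viability: plate controls were DMSO treated cells for no effect and wells without cells for full effect.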 Note: nearly all actives have a fitted effect of over 35% in size. Note: potency is the fitted concentration of half-maximal effect. As to conditions: SET-2 AML cells viability, CellTiter-Glo luminescence, 48 h; viability: hits give low values, concentration not given here. In short, it runs like this:
(§1)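 AML cell lines seeded at 500 cells/well, treated with 11-point dose curves for 48 h. Viability by CellTiter-Glo luminescence, normalised to DMSO and empty wells; activity expressed as AUC and per-cell-line Z-transformed AUC.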
Background: In ATP-based viability assays light output follows the ATP content of the culture.

A short description of test [6]: BET inhibitor-based combinations targeting novel dependencies in MECOM-rearranged (r) AML: OCI-AML3 cell line (AID 2202232).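 For viability (% of control): series mostly up to about 46 µM; plate controls were DMSO vehicle wells for no effect and wells without cells for full effect.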 Note: nearly all actives have a fitted effect of over 35% in size. Note: potency is the fitted concentration of half-maximal effect. As to conditions: Potency: OCI-AML3 viability. A digest of the protocol:
as §1

Test [7] in a line: BET inhibitor-based combinations targeting novel dependencies in MECOM-rearranged (r) AML: MV-4-11 cell line (AID 2202233).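 For viability, % of control: plate controls were DMSO for no effect and blank wells for full effect.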 Note: nearly all actives have a fitted effect of over 45% in size. Note: potency is the fitted concentration of half-maximal effect. A digest of the protocol: (§2)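 Cells at 500/well were exposed for 48 hr to MIPE v5.0 drugs as 11-point dose curves. Viability was read by CellTiter-Glo luminescence and normalized to DMSO and empty-well controls. Activity was expressed as AUC and per-cell-line Z-AUC.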

A short description of test [8]: BET inhibitor-based combinations targeting novel dependencies in MECOM-rearranged (r) AML: HNT-34 cell line (AID 2202234).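 For viability (% of control): plate controls were vehicle wells for no effect and cell-free wells for full effect.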 Note: nearly all actives have a fitted effect of over 35% in size. Note: potency is the fitted concentration of half-maximal effect. A digest of the protocol: as §2
Test [9] can be described thus: BET inhibitor-based combinations targeting novel dependencies in MECOM-rearranged (r) AML: AML-191 cell line (AID 2202236; note: nearly all actives have a fitted effect of over 35% in size; note: potency is the fitted concentration of half-maximal effect;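 for viability (% of control): plate controls were vehicle wells for no effect and wells without cells for full effect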). In short, it runs like this:
as §1

A short description of test [10]: BET inhibitor-based combinations targeting novel dependencies in MECOM-rearranged (r) AML: AML-194 cell line (AID 2202237; note: nearly all actives have a fitted effect of over 40% in size; note: potency is the fitted concentration of half-maximal effect;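 for viability (% of control): plate controls were vehicle wells for no effect and wells without cells for full effect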). A digest of the protocol: as §1
Test [11] is described as follows: BET inhibitor-based combinations targeting novel dependencies in MECOM-rearranged (r) AML: UCSD-AML1 cell line (AID 2202235).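 For viability (% of control): series mostly up to about 46 µM; plate controls were DMSO vehicle wells for no effect and blank wells for full effect.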 Note: nearly all actives have a fitted effect of over 40% in size. Note: potency is the fitted concentration of half-maximal effect. In short, it runs like this: as §2

Sequence of Cellular tumor antigen p53 (Homo sapiens) (P04637 whole entry, looked up): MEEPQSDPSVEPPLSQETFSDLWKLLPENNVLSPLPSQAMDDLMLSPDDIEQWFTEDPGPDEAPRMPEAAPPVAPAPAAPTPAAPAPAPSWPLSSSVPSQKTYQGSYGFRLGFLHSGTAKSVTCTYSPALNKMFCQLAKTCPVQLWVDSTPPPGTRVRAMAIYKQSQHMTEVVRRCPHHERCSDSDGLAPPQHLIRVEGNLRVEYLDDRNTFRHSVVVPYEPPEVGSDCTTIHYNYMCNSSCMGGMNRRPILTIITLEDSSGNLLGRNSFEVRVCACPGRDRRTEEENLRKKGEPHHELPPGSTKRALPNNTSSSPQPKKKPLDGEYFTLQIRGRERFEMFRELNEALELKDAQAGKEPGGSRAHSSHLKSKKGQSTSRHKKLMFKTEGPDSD

In the case of `CCN(CC)CCNC(=O)c1ccc2nc(-c3ccccc3)c(-c3ccc(CN4CCC(n5c(=O)[nH]c6ccccc65)CC4)cc3)nc2c1`, the Potency was 4.32 µM (active) and 8.49 µM (active) in test [1]; 8330 nM (active) in [5]; 8330 nM (active) in [6]; 6610 nM (active) in [7]; 8330 nM (active) in test [8]; 9340 nM (active) in test [9]. For the same molecule, in test [10], the Potency is 7420 nM (active). The Potency entry in [2], in test [3] and in [4] was “inactive” throughout.
`CNC1CCC(N(Cc2cccc(-c3ccncc3)c2)C(=O)c2sc3c(F)ccc(F)c3c2Cl)CC1` (stereo not drawn): in test [1], the activation is 21.5%. For the same molecule, the Potency entry in test [2], in test [3] and in [4] was “inactive” throughout. Moreover, the Potency in [5] was 26300 nM (active); in [6], 16600 nM (active); in test [7] it was 16600 nM (active); in [8], 20900 nM (active); in test [9], 20900 nM (active); in [10], 23500 nM (active).
For `CC[C@@H](C)Nc1cc(C(=O)NC2CC3CCC(C2)N3c2ccc(C(=O)C3CC3)cn2)c(C)cc1C(N)=O` (stereo partly drawn), in [1], the activation is -11%. Further, the Potency result in [2], in [3] and in [4] was “inactive” each time. Moreover, the Potency in [5] is 132 nM (active); in [6] it was 166 nM (active); in test [7], 66.1 nM (active); in test [8], 148 nM (active); in [11], 263 nM (active); in [9], 209 nM (active). Further, the Potency in test [10] was 118 nM (active).
With `COc1cc(-c2nn(C3CCC(N4CCN(C(C)=O)CC4)CC3)c3ncnc(N)c23)ccc1NC(=O)c1cc2ccccc2n1C` (stereo not drawn), the activation in [1] was 17.1%. Moreover, the Potency entry in test [2], in test [3] and in test [4] was “inactive” throughout. Moreover, the Potency in test [5] was 9340 nM (active); in [6], 7420 nM (active); in test [7], 9340 nM (active); in test [8] it was 2090 nM (active); in test [9], 5900 nM (active); in test [10] it was 4170 nM (active).
On to `O=C(Nc1ncc(-c2cc(C(F)F)nn2-c2c(Cl)cccc2Cl)s1)C1CC1`, for which, in test [1], the activation was 7.16%. For the same molecule, the Potency result in [2], in [3] and in [4] was “inactive” each time. For the same molecule, the Potency in test [5] is 1050 nM (active); in test [6], 833 nM (active); in [7], 1050 nM (active); in test [8] it was 742 nM (active); in test [11], 833 nM (active); in test [9], 934 nM (active). In test [10], the Potency was 742 nM (active).
`NC(=O)Nc1cc(-c2cccc(F)c2)sc1C(=O)N[C@H]1CCCNC1`: the Potency in [1] was 8.49 µM (active); in test [5], 934 nM (active); in [6] it was 468 nM (active); in test [7] it was 2.1 nM (active); in test [8], 468 nM (active); in test [11], 296 nM (active). Moreover, the Potency in test [9] is 332 nM (active); in test [10], 372 nM (active). Also, the Potency result in test [2], in test [3] and in test [4] was “inactive” each time.
As to `COc1ccc(N(C)c2nc(C)nc3ccccc23)cc1`, the activation in [1] was 0.477%. Moreover, the Potency entry in test [2], in test [3] and in test [4] was “inactive” each time. For the same molecule, the Potency in [5] is 11.8 nM (active); in [6], 9.3 nM (active); in test [7], 10.5 nM (active); in test [11] it was 11.8 nM (active); in test [9], 9.3 nM (active); in test [10], 10.5 nM (active).
As to `Cn1c(CNc2ccc(C(=N)N)cc2)nc2cc(C(=O)N(CCC(=O)O)c3ccccn3)ccc21`, the activation in [1] was 22.7% and -0.477%. Also, the Potency entry in test [2], in test [3] and in test [4] was “inactive” throughout. Further, the viability (commonly a read-out of living cells in per cent, often relative to untreated cells) in test [5] is 116%. Moreover, the viability (% of control) in test [6] is 119% [at 0.315 µM]; in test [8] it was 104% [at 0.315 µM]; in [9] it was 101% [at 0.315 µM]; in test [10], 118% [at 0.315 µM]. Further, the viability, % of control in [7] was 133% [at 0.315 µM].
`CNC(=O)c1cccc(-c2ccc3c(N4CCOC[C@@H]4C)nc(N4CCOC[C@@H]4C)nc3n2)c1`: the activation in test [1] was 20%. The Potency result in test [2], in test [3] and in [4] was “inactive” each time. Besides, the Potency in [5] was 590 nM (active); in [6] it was 263 nM (active); in [7] it was 372 nM (active); in test [11], 66.1 nM (active).
Turning to `COc1cccc(Nc2c(C(N)=O)cnc3c(C)cc(S(=O)(=O)c4cccc(C(=O)N(C)C)c4)cc23)c1`, in test [1], the activation was 11.1% and -9.07%. Further, the Potency result in test [2], in [3], in [4], in [11] and in [10] was “inactive” each time. The viability in test [5] was 120%. Further, the results for the Potency in [6], in [7] and in test [9] were 16600 nM (active), 3320 nM (active) and 5900 nM (active), respectively.
For the molecule `CC1COC2(CCN(c3nc(=O)c4cc(C(F)(F)F)cc([N+](=O)[O-])c4s3)CC2)O1` (stereo not drawn), in [1], the activation was -5.81% and -10.5%. Besides, the Potency result in test [2], in [3], in test [4], in test [6], in [7] and in test [8] was “inactive” throughout. Moreover, the Potency entry in test [11], in test [9] and in test [10] was “inactive” throughout. For the same molecule, the viability in test [5] was 104%.
With `COc1cccc2c(NCc3ccccc3)nc(-n3c(N)nc4ccccc43)nc12`, in test [1], the activation was -21.2%. The Potency entry in test [2], in test [3] and in test [4] was “inactive” throughout. Also, the Potency is 7420 nM (active) in test [5]; 3320 nM (active) in test [6]; 7420 nM (active) in test [7]; 3720 nM (active) in test [8]; 2950 nM (active) in [9]; 2630 nM (active) in test [10].
Regarding `CCN(c1cc(-c2ccc(CN3CCOCC3)cc2)cc(C(=O)NCc2c(C)cc(C)[nH]c2=O)c1C)C1CCOCC1`, in test [1], the activation is -17.7%. For the same molecule, the Potency result in test [2], in [3], in test [4], in [8], in test [11] and in test [9] was “inactive” in each case. In addition, the Potency result in [10] is “inactive”. Also, the viability in [5] is 94.8%.
`O=C(NCC(=O)N1CC[C@H](NC2CCC(O)(c3ccc(-c4ncccn4)cn3)CC2)C1)c1cccc(C(F)(F)F)c1` (stereo partly drawn): the activation in [1] was 5.25%. For the same molecule, the Potency result in test [2], in [3], in test [4], in test [8], in [11] and in test [9] was “inactive” throughout. Also, the viability in test [5] was 98.1%. Besides, the Potency in test [7] is 10500 nM (active).
For the molecule `O=C(O)Cn1nnc(-c2cc(N3CCC(Oc4cc(F)ccc4Br)CC3)no2)n1`, the activation in test [1] was 22.3% and 6.21%. Moreover, the Potency result in test [2], in test [3], in [4], in test [8], in [9] and in [10] was “inactive” throughout. Besides, the viability in test [5] is 127%.
